Data: PubChem BioAssay (NCATS)
“And” between values parts separate entries of the source, which are not always exact repeats. Equal entries are not always repeated. Results filed as inconclusive are left out. The source made the active and inactive calls. Unless noted, calls follow the shape of the dose curve; as a rule, active = well fitted curve in the direction sought with a large enough effect; inconclusive = small, poorly fitted or top-dose-only effect, or another doubt; inactive = no such curve, though single readings can be large; an effect the other way counts as inactive or inconclusive.

Legend:
[1] = Cell Viability - BJ (AID 421; calls by dose curve;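 also: potency is read from the fitted curve at half-maximal effect; cells exposed to compound for 40 hours at 37 °C before readout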); conditions: BJ fibroblast viability, qHTS
Outline: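 Luminescent ATP signal (CellTiter-Glo, 20 min at room temperature) served as the read-out of viable BJ cells after 40 hours of compound treatment. Responses were scaled between DMSO and 100 uM tamoxifen, and AC50 values were obtained by Hill modeling.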

[2] = Cell Viability - HepG2 (AID 433; calls by dose curve;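 also: potency is read from the fitted curve at half-maximal effect; potency for ATP loss meaning cytotoxicity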); conditions: qHTS
Outline: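 In this qHTS format, a 40 h, 37 °C compound incubation of HepG2 cells in complete medium precedes a 20 min CellTiter-Glo step at room temperature. Tamoxifen and doxorubicin serve as positive controls; Hill-equation fits yield AC50.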

[3] = Cell Viability - N2a (AID 540); conditions: N2a mouse neuroblastoma cell viability; activity change, negative = cytotoxicity: at 92.2 µM (top of the series);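 also: plate controls were DMSO alone for no effect and tamoxifen control for full effect; nearly all actives have a fitted effect of over 45% in size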
Outline: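 In this qHTS cytotoxicity screen, ATP-dependent luciferase luminescence reports viable N2a cells after a 40 hr compound exposure in complete culture medium. Potencies are AC50 values from standard Hill equation fits.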

[4] = MultiTox-Fluor Cytotoxicity Assay - LYMP1-002 - Live Cells (AID 955); conditions: LYMP1-002 lymphoblastoid live-cell protease fluorescence viability; series mostly up to 46.1 µM;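 also: cells exposed to compound for 16 hours; % is scaled to controls: 0 for no effect and ±100 for the full control effect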
Outline: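 In this qHTS viability format, lymphoblastoid cells (LYMP1-002, human) received compound for 16 hr at 37 C. Fluorogenic GF-AFC cleavage by viable cells was detected at 405/510 nm after 1 h at room temperature.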

[5] = MultiTox-Fluor Cytotoxicity Assay - LYMP1-002 - Dead Cells (AID 960); conditions: LYMP1-002 lymphoblastoid cells, dead-cell protease fluorescence; series mostly up to 46.1 µM;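 also: 0% = DMSO and 100% = tetraoctylammonium bromide; nearly all actives have a fitted effect of over 60% in size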
Outline: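 Concentration-dependent increases in membrane-leaked protease activity are quantified in LYMP1-002 cells after 16 hr treatment; values are normalized against DMSO and tetraoctylammonium bromide (15 uM) controls and AC50 derived by Hill modeling.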

[6] = Cell Viability - LYMP1-003 - Assay at 40 hr (AID 964); conditions: LYMP1-003 lymphoblastoid viability; series mostly up to 92.2 µM; also: % is scaled to controls: 0 for no effect and ±100 for the full control effect; nearly all actives have a fitted effect of over 60% in size
Outline: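 Acute toxicity is scored as a concentration-dependent loss of intracellular ATP in LYMP1-003 cells (2500/well, complete medium) after 40 hr at 37 C, measured by CellTiter-Glo luminescence; AC50 values derive from standard Hill modelling.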

[7] = Cell Viability - LYMP2-004 (AID 966); conditions: LYMP2-004 lymphoblastoid cell viability, qHTS; series mostly up to 92.2 µM;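 also: cells exposed to compound for 24 h; plate controls were DMSO only for no effect and tetraoctylammonium bromide control for full effect; nearly all actives have a fitted effect of over 65% in size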
Outline: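 Viable-cell number estimated from ATP luminescence (CellTiter-Glo) in 2500 human lymphoblastoid cells/well after 24 hr at 37 C with compound. AC50 fitted to the standard Hill equation.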

[8] = Cell Viability - LYMP2-013 (AID 970); conditions: LYMP2-013 lymphoblastoid cells viability; series mostly up to 92.2 µM;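 also: cells exposed to compound for 24 h at 37 °C; 0% = DMSO only and full inhibition = tetraoctylammonium bromide control; nearly all actives have a fitted effect of over 55% in size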
Outline: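 In complete culture medium, human lymphoblastoid cells were dosed for 24 hr at 37 C, with tetraoctylammonium bromide (6.4pM to 92 uM) as positive control. Viability reflects luciferase-based ATP signal; AC50 derived from concentration-response curves.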

[9] = Cell Viability - LYMP2-002 (AID 977); conditions: LYMP2-002 lymphoblastoid cell viability, qHTS; series mostly up to 92.2 µM;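 also: compound exposure lasted 24 h at 37 °C; plate controls were DMSO only for no effect and 92 µM tetraoctylammonium bromide for full effect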
Outline: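 In this qHTS viability screen, 2500 human lymphoblastoid cells per well receive compound for 24 hr at 37 C, and luciferase-based ATP luminescence gives the viability signal. Tetraoctylammonium bromide serves as positive control.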

[10] = Cell Viability - LYMP2-016 (AID 984); conditions: LYMP2-016 lymphoblastoid cell viability, qHTS; series mostly up to 92.2 µM;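 also: cells exposed to compound for 24 hours at 37 °C; % is scaled to controls: 0 for no effect and ±100 for the full control effect; nearly all actives have a fitted effect of over 55% in size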
Outline: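 Concentration-dependent ATP depletion measured in LYMP2-016 lymphoblastoid cells, 24 h, 37 C; luciferase-based luminescent detection; Hill-equation AC50.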

[11] = Cell Viability - LYMP2-018 (AID 985); conditions: LYMP2-018 lymphoblastoid cells, viability (qHTS); series mostly up to 92.2 µM; also: nearly all actives have a fitted effect of over 50% in size; also: potency is read from the fitted curve at half-maximal effect;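 as to activity change, negative = cytotoxicity: plate controls were DMSO only for no effect and tetraoctylammonium bromide at 92 µM for full effect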
Outline: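 In this qHTS viability assay, cells are treated for 24 hr and cellular ATP is quantified by luciferase-based luminescence, with tetraoctylammonium bromide as positive control.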

[12] = Cell Viability - LYMP2-020 (AID 986); conditions: series mostly up to 92.2 µM;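 also: cells exposed to compound for 24 h at 37 °C; plate controls were DMSO only for no effect and tetraoctylammonium bromide at 92 µM for full effect; nearly all actives have a fitted effect of over 55% in size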
Outline: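 Cells at 2500 per well receive a 24 hr compound exposure at 37 C. Viability is measured as ATP-dependent luciferase luminescence, with AC50 modeled from qHTS concentration-response curves.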

[13] = Cell Viability - LYMP2-022 (AID 987); conditions: LYMP2-022 lymphoblastoid cell viability; series mostly up to 92.2 µM; also: nearly all actives have a fitted effect of over 55% in size; also: potency is read from the fitted curve at half-maximal effect
Outline: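 In this qHTS cytotoxicity screen, compound titrations were incubated 24 hr at 37 C with human lymphoblastoid cells in complete medium. Luciferase-based ATP luminescence provided the viability signal.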

[14] = qHTS assay for small molecule antagonists of retinoid X receptor alpha signaling (AID 588546; active = well fitted inhibition curve with a large enough effect in the signal ratio, with a control signal flat, not every such curve was filed as active; the % refers to the signal ratio;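 also: cells stimulated with 9-cis-retinoic acid as agonist; % is scaled to controls: 0 for no effect and ±100 for the full control effect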); conditions: HEK293T RXRa-UAS-bla, beta-lactamase ratio, antagonist mode; measured here: W530 green channel, cytotoxicity proxy
Outline: (§1)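 Beta-lactamase reporter inhibition, read as CCF4 fluorescence ratio (ex 405, em 460/530 nm) after 2 h at RT. HEK293T UAS-bla cells, 2500/well, were stimulated with 9-cis-RA at 500 or 100 nM final alongside test compound for 18 h at 37 C.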

[15] = target: Retinoic acid receptor RXR-alpha (Homo sapiens) (UniProt P19793); test: as above; conditions: HEK293T RXRa-UAS-bla, beta-lactamase ratio, antagonist mode
Outline: as §1

[16] = target: Thyroid hormone receptor beta (Homo sapiens) (UniProt P10828); test: qHTS assay for small molecule antagonists of thyroid hormone receptor beta signaling (AID 588547; active = well fitted inhibition curve with a large enough effect in the signal ratio, with a control signal flat, not every such curve was filed as active; the % refers to the signal ratio;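 also: cells stimulated with 0.4 nM T3 agonist during compound exposure; % is scaled to controls: 0 for no effect and ±100 for the full control effect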); conditions: TR-UAS-bla HEK293, beta-lactamase ratio, antagonist mode, 18 h
Outline: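 TR-UAS-bla GripTite HEK293 cells in 2% charcoal/dextran FBS medium were preincubated 4 h at 37 C, given compound (0.59 nM to 92 uM) plus 0.4 nM T3 (final) for 18 h, then CCF4 for 2 h at RT; Hill fit gave IC50.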

[17] = qHTS assay for environmental chemicals that activate the Aryl hydrocarbon Receptor (AhR) signaling pathway (AID 651777); conditions: 1A2-DRE human hepatoma cells, luciferase, 24 h; activation: stronger effect = higher value; also: nearly all actives have a fitted effect of over 15% in size; also: potency is read from the fitted curve at half-maximal effect; as to activation: % of control where 0% means no effect
Outline: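 1A2-DRE human hepatoma reporter line; 1,200 cells/well; cmpd or DMSO 24 h, 37 C/5% CO2; One-Glo 30 min RT; luciferase lum.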

[18] = target: Nuclear receptor subfamily 1 group I member 2 (Rattus norvegicus) (UniProt Q9R1A7); test: qHTS assay for small molecule activators of the rat pregnane X receptor (rPXR) signaling pathway (AID 651751; call rule not given here; also: 0% is about no effect); conditions: rPXR reporter cells, luciferase (One-Glo), 24 h
[19] = Cell Viability - H-4-II-E (AID 543); conditions: H-4-II-E rat hepatoma viability; series mostly up to 92.2 µM; also: nearly all actives have a fitted effect of over 35% in size; also: potency is read from the fitted curve at half-maximal effect
Outline: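 AC50 from Hill-modelled qHTS concentration-response curves. H-4-II-E rat hepatoma cells in complete medium, 40 hr exposure at 37 °C, viability by CellTiter-Glo ATP luminescence.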

[20] = target: Mitogen-activated protein kinase 10 (Mus musculus) (UniProt Q61831); test: JNK3 AlphaScreen Assay (AID 530; active = well fitted curve in either direction with a large enough effect, not every such curve was filed as active;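 also: kinase came from lysate of stimulated human HepG2 cells; signal reports phosphorylation of biotinylated GST-cJun 1-79 at Ser73 with 10 µM ATP; % is scaled to controls: 0 for no effect and ±100 for the full control effect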); conditions: JNK3 lysate, c-Jun phosphorylation; series mostly up to 11.4 µM
Outline: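 Biotinylated GST-cJun(1-79) served as substrate for JNK3 in HepG2 lysates stimulated with IL-1beta and TNF-alpha. ATP was 10 uM final, pH 7.6. Ser73 phosphorylation was quantified by AlphaScreen (680 nm excitation).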

Sequence of Thyroid hormone receptor beta (Homo sapiens) (P10828 whole entry, looked up): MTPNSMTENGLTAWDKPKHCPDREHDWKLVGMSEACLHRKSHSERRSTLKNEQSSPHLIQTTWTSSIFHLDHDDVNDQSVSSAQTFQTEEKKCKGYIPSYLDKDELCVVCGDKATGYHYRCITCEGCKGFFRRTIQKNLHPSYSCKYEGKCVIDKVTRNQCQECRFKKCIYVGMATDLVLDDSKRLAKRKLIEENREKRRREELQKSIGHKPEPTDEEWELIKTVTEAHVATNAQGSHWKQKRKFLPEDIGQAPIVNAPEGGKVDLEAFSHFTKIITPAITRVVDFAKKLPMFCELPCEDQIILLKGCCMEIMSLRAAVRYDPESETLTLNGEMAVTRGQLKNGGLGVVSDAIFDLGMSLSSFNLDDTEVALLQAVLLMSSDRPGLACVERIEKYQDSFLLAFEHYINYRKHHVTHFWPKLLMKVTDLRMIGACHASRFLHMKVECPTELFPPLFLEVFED
Sequence of Nuclear receptor subfamily 1 group I member 2 (Rattus norvegicus) (Q9R1A7 whole entry, looked up): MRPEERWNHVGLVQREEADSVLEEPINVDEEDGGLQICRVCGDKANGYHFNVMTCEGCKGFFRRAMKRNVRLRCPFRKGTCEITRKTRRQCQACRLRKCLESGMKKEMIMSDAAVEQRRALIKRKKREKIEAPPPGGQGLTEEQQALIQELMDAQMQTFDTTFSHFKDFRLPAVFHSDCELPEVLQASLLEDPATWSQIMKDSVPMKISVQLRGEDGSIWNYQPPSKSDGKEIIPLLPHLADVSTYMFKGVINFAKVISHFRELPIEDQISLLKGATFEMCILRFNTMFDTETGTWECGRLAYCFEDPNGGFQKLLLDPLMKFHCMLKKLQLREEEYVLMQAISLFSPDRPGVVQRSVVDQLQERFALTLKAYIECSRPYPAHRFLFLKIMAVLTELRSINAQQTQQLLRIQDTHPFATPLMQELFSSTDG
Sequence of Retinoic acid receptor RXR-alpha (Homo sapiens) (P19793 whole entry, looked up): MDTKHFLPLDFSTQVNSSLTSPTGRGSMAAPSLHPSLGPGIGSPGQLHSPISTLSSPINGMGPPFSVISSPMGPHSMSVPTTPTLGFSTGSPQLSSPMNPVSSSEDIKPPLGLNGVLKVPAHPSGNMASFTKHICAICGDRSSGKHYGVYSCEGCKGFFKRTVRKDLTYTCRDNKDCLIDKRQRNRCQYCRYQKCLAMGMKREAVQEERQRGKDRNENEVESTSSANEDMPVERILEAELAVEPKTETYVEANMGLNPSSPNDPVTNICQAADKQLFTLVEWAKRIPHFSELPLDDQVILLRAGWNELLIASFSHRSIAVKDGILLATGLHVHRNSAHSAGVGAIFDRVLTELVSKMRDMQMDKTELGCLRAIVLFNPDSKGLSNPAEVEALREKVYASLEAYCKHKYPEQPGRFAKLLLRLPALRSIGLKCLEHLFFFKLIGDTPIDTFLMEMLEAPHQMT

CN(C)c1ccc(Cc2ccc(N(C)C)cc2)cc1
3.74% and -6.02%: max response [14]
inactive: Potency [1] > 92 µM | Potency [2] > 92 µM | activity change, negative = cytotoxicity [3] -41% | outcome [4] | Potency [5] | Potency [6] | Potency [7] | Potency [8] | Potency [9] | Potency [10] | Potency [11] | Potency [12] | Potency [13] | max response [15] 1.04% and -36.9% | activity change % (negative = inhibition) [16] 1.5% | activation [17] 8.36% and 2.98% | max response [18] 1.5% and 4.81%

Cc1ccc(S(N)(=O)=O)cc1
inactive: Potency [1] > 92 µM | Potency [2] > 92 µM | activity change, negative = cytotoxicity [3] -12.6% | Potency [19] | outcome [4] | Potency [5] | Potency [6] | Potency [7] | Potency [8] | Potency [9] | Potency [10] | Potency [11] | Potency [12] | Potency [13] | max response [15] 8.77% and 1.7% | activity change % (negative = inhibition) [16] 17.3% and -1.91% | activation [17] -0.842% | max response [18] -1.87% and 3.62%
-1.11% and -7.98%: max response [14]

C=CC(=O)CC
8.25%: max response [14]
inactive: Potency [1] > 92 µM | Potency [2] > 92 µM | Potency [20] | activity change, negative = cytotoxicity [3] 4.36% | Potency [19] | outcome [4] | Potency [5] | Potency [6] | Potency [7] | Potency [8] | Potency [9] | Potency [10] | Potency [11] | Potency [12] | Potency [13] | max response [15] 10.2% | activity change % (negative = inhibition) [16] 9.8% | activation [17] 1.17% | max response [18] 9.91%

CC(C)COC(=O)COc1cc(Cl)c(Cl)cc1Cl
-2.2%: max response [14]
inactive: Potency [1] > 92 µM | Potency [2] > 92 µM | activity change, negative = cytotoxicity [3] 8.53% | Potency [19] | outcome [4] | Potency [5] | Potency [6] | Potency [7] | Potency [8] | Potency [9] | Potency [10] | Potency [11] | Potency [12] | Potency [13] | max response [15] 8.47% | activity change % (negative = inhibition) [16] 14.2% | activation [17] 1.79% | max response [18] -2.47%

CCOc1ccc2nc(N)sc2c1
-8.45%: max response [14]
active: Potency [17] 10 µM
inactive: Potency [1] > 92 µM | Potency [2] > 92 µM | Potency [20] | activity change, negative = cytotoxicity [3] -2.03% | Potency [19] | outcome [4] | Potency [5] | Potency [6] | Potency [7] | Potency [8] | Potency [9] | Potency [10] | Potency [11] | Potency [12] | Potency [13] | max response [15] -7.66% | activity change % (negative = inhibition) [16] -4.05%

Brc1ccc(-c2ccccc2)cc1
inactive: Potency [1] > 92 µM | Potency [2] > 92 µM | activity change, negative = cytotoxicity [3] -19.3% | Potency [19] | outcome [4] | Potency [5] | Potency [6] | Potency [7] | Potency [8] | Potency [9] | Potency [10] | Potency [11] | Potency [12] | Potency [13] | activation [17] 11.7% | max response [18] 1.6%

O=CC(=O)c1ccccc1
-7.19%: max response [14]
inactive: Potency [1] > 92 µM | Potency [2] > 92 µM | Potency [20] | activity change, negative = cytotoxicity [3] 5.07% | Potency [19] | outcome [4] | Potency [5] | Potency [6] | Potency [8] | Potency [10] | Potency [12] | max response [15] 6.37% | activation [17] 0.568% | max response [18] 11.8%

O=C(OCC1CO1)C1CCCCC1C(=O)OCC1CO1 (stereo unspecified)
active: Potency [19] 50.1 µM | Potency [11] 39.8 µM | Potency [13] 39.8 µM
inactive: Potency [1] > 92 µM | Potency [2] > 92 µM | Potency [20] | activity change, negative = cytotoxicity [3] 2.77% | outcome [4] | activity change % (negative = inhibition) [16] -2.36% | activation [17] 0.749% | max response [18] 1.33%

Nc1ccc(-c2ccc(N)c(O)c2)cc1O
active: activity change, negative = cytotoxicity [3] -122%
-41.6%: max response [14]
inactive: Potency [1] > 92 µM | Potency [2] > 92 µM | Potency [20] | outcome [4] | Potency [5] | Potency [6] | Potency [8] | Potency [9] | Potency [10] | Potency [12] | max response [15] -12% | activity change % (negative = inhibition) [16] -12.5% | activation [17] -0.254% | max response [18] -1.46%

c1ccc2ncccc2c1
inactive: Potency [1] > 92 µM | Potency [2] > 92 µM | activity change, negative = cytotoxicity [3] -5.79% | Potency [19] | outcome [4] | Potency [5] | Potency [6] | Potency [7] | Potency [8] | Potency [9] | Potency [10] | Potency [11] | Potency [12] | Potency [13] | max response [15] 0.834% | activity change % (negative = inhibition) [16] 3.38% | activation [17] -0.0283% | max response [18] 5.68%
-0.528%: max response [14]

c1cc2c3c(c1)ccc1cccc(c13)C2
inactive: Potency [1] > 92 µM | Potency [2] > 92 µM | activity change, negative = cytotoxicity [3] 0.332% | Potency [19] | outcome [4] | Potency [5] | Potency [6] | Potency [7] | Potency [8] | Potency [9] | Potency [10] | Potency [11] | Potency [12] | Potency [13] | max response [15] -11.6% | activity change % (negative = inhibition) [16] -0.0299% | activation [17] -0.581% | max response [18] -0.774%
-1.55%: max response [14]

CCNC(=S)NCC
-3.33%: max response [14]
inactive: Potency [1] > 92 µM | Potency [2] > 92 µM | Potency [20] | activity change, negative = cytotoxicity [3] -22% | Potency [19] | outcome [4] | Potency [5] | Potency [6] | Potency [7] | Potency [8] | Potency [9] | Potency [10] | Potency [11] | Potency [12] | Potency [13] | max response [15] 14.7% | activity change % (negative = inhibition) [16] -1.42% | activation [17] 1.67% | max response [18] -0.653%
